From PubChem
Sampled rows, rich in hits. Any-hit rate of the full collection: about 3.4%.
FLuc inh – firefly luciferase inhibition. 72,000 tested, 2.2% active. P08659. Potency, µM (titrated, usually from 57.1 µM), for the others: at the highest dose activity change, negative = inhibition, usual class: inhibitors. AID 411. purified firefly luciferase, luminescence, 8 min; active = well fitted inhibition curve with a large enough effect; inconclusive = small, poorly fitted or top-dose-only effect; also: % is scaled to controls: 0 for no effect and ±100 for the full control effect; nearly all actives have a fitted effect of over 40% in size
Target sequence (P08659 whole entry, looked up): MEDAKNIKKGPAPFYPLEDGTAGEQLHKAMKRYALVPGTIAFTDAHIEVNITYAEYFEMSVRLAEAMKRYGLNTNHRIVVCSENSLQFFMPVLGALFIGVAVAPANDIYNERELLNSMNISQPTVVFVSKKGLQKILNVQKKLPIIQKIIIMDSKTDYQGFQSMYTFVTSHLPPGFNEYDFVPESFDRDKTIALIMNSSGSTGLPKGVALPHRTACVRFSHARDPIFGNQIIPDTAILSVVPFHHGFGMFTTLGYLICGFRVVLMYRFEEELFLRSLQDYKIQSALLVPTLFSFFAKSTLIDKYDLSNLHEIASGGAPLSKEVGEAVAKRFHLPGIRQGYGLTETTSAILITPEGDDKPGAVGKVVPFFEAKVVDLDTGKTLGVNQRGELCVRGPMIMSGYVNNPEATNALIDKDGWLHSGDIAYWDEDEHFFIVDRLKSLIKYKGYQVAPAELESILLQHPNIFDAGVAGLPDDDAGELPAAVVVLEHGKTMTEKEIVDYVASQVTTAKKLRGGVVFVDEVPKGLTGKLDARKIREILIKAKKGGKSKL
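Luminescence read-out after 8 min at room temperature; enzyme reaction used luciferin plus 10 uM ATP (linear range) in imidazole buffer pH 7.2 with KCl, MgCl2, Tween 20 and BSA. Each sample was run as a titration.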
PK Bst – alters activity of Bacillus stearothermophilus pyruvate kinase; purified pyruvate kinase, luminescence ATP production; ribose 5-phosphate activator present at AC10; Potency, µM; 51,000 tested, 1.2% active; in the data active = potency below about 11 µM; inconclusive = mostly about 12 µM to 25 µM;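 the screen sought inhibitors and activators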;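 also: scaled between full activation by ribose 5 phosphate and full inhibition by luteolin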
GBA activity – human lysosomal glucosylceramidase modulation. P04062. purified enzyme, resorufin glucoside fluorescence (screen aimed at inhibitors), 20 min. Potency, µM. 48,000 tested, 1.1% active. AID 360; in the data active = potency below about 15 µM; inconclusive = mostly about 16 µM to 33 µM;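 also: the screen sought inhibitors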
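Normal human glucocerebrosidase (0.2 nM final) was assayed with resorufin β-D-glucopyranoside (30 uM final) in 50mM citric acid/KH2PO4, 10mM sodium taurocholate, 0.01% tween-20, pH 5.9. Compounds were titrated; fluorescence (Ex 548, Em 600) read after 20 min at RT.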
* = called active by the depositor; i = inactive; ? = inconclusive; · = not tested or not shown; [ ] = remark or other dose. Potency is read from the fitted curve at half-maximal effect.

SMILES	FLuc inh	PK Bst	GBA activity
CCCN1Cc2cccc(C(=O)Nc3ccc(OC)c(OC)c3)c2C1=O	4%	>57	>77
COc1ccc(N2CCN(Cc3nc(N)nc(Nc4ccccc4OC)n3)CC2)cc1	1%	>57	3.9*
Cc1cccc(NC(=O)COc2ccc(Br)cc2)n1	-29%	·	·
C[C@@H](C1=C(CCN(C)C)Cc2ccccc21)c1ccccn1	-2%	·	·
COc1cccc(-c2cn3nc4c(nc3n2)CCCC4)c1	3.2µM*	4.6*	>77
O=S1(=O)c2cccc3cccc(c23)N1Cc1ccc(-c2nnco2)cc1	1%	1.5*	?
CCc1c(C(=O)Nc2nnc(C3CC3)s2)csc1C	4%	>57	1.5*
CCn1c(C)nc2cc(C(=O)OCCC(F)(F)F)ccc21	-5%	>57	11*
Cn1c(SCc2nc3ccccc3c(=O)[nH]2)nnc1-c1ccco1	3%	>57	>77
NC[C@H](O)C1CCCCCCC1	3%	·	·
O=C(c1csnn1)N1CCC2(CC1)CN(c1ccccn1)C2	1%[11.4 µM]	·	·
COc1ccc(-c2cc(C(=O)Nc3ccc(C)cc3)no2)cc1	5%	>57	>77
CCC(=O)Nc1cccc(-c2nnc(SCC(=O)NCc3ccco3)n2C)c1	1%[25.5 µM]	>26	·
Cc1ccc(S(=O)(=O)N2CCOCC2)cc1C(=O)Nc1nc(-c2cccnc2)cs1	1%	8.6*	>77
CCCn1c(C)cc(C(=O)COC(=O)c2ccc(Cl)c(S(=O)(=O)N3CCCC3)c2)c1C	13µM*	?	>77
COc1cccc(Cn2c(=O)c(-c3ccc(Cl)cc3)nc3cnc(N4CCOCC4)nc32)c1	0%[11.4 µM]	·	·
N[C@@H](Cc1cc(-c2ccc(Cl)cc2Cl)cc(CP(=O)(O)O)c1O)C(=O)O	-2%	·	·
COc1ccc(-c2nc3cnc(Oc4cccc(Cl)c4)nc3n(CCC#N)c2=O)cc1	0%[11.4 µM]	·	·
COc1ccccc1N1CCN(Cc2nc(N)nc(Nc3ccc(C)c(Cl)c3)n2)CC1	0%	>57	5.3*
Cc1cc(C(=O)CNCc2ccco2)c(C)n1-c1ccc(F)cc1	25µM*	·	·
O=C(O)c1cc(NS(=O)(=O)c2cccc3ccccc23)ccc1O	1%	3.3*	>77
COc1cc2c(C#N)c(N3CCCCC3)nc(N)c2c(N)n1	20µM*	i	?
Clc1ccc(-c2nc3nc4ccccc4nc3n2Cc2ccco2)cc1	-3%	>57	>77
COc1ccc2nc(NCCO)[nH]c2c1	-1%	>57	?
Cc1sc2ccccc2[n+]1CCC(=O)O	-2%[11.4 µM]	·	·
SMILES	FLuc inh	PK Bst	GBA activity
CCCCN(C)S(=O)(=O)c1ccc(C(=O)Nc2nnc(-c3cccs3)o2)cc1	-1%	>57	8.2*
O=C(c1ccccc1)c1cccc(NC(=O)c2ccco2)c1	-21%	·	·
Nc1ccccc1-c1nc2ccccc2[nH]1	?	·	>77
Cc1nc2cnc(Oc3ccccc3)nc2n(Cc2cccs2)c1=O	0%[11.4 µM]	·	·
Cc1ccc(C(=O)Nc2ccncc2)o1	-2%	>57	·
Cc1ccc(-c2nc3ncccc3o2)cc1NC(=O)c1cc2ccccc2o1	-1%	·	·
COCc1nnc(NC(=O)c2ccc(NC(C)=O)cc2)s1	1%	>57	6.8*
COc1ccc(NC2=Nc3ccccc3CC2)cc1	20µM*	>57	>77
O=C(Nc1cccc(F)c1)c1c(F)c(F)c(F)c(F)c1F	3%	>57	>77
COc1ccc(OCCn2c(=N)n(CCO)c3ccccc32)cc1	1%	>57	4.3*
COc1cccc(-c2nc(-c3ccccn3)no2)c1OC	?	i	>77
Nc1ncnc2c1nc(-c1ccccc1)n2[C@H]1O[C@@H](CO)[C@@H](O)[C@H]1O	1%[11.4 µM]	·	·
O=S(=O)(O)c1ccc(N=Nc2ccccc2)cc1	2%[11.4 µM]	·	·
COc1ccccc1-c1nccc(N2CCN(C)CC2)n1	2%[2.29 µM]	·	·
Cc1cc2c(c(=O)o1)[C@@H](O)[C@H]1O[C@@H]1C2=O	1%[11.4 µM]	·	·
C[C@H](O)[C@H](O)[C@@H](O)c1cnc2nc(N)[nH]c(=O)c2n1	0%[11.4 µM]	·	·
COCCOC(=O)C1=C(C)NC(SCC(=O)NC(C)(C)C)=C(C#N)C1c1ccco1 (configuration not stated)	-1%[25.5 µM]	>26	·
COc1ccc2[nH]cc(CCNc3ncncc3-c3cccc(C#N)c3)c2c1	1%[2.29 µM]	·	·
Cc1cccc(CNc2nc(-c3ccccc3CN(C)C)nc3ccccc23)c1	2%[2.29 µM]	·	·
Cc1ccc(N2CCN(S(=O)(=O)c3ccc(F)c(C)c3)CC2)c(C)c1	-2%	11*	>77
O=C(c1ccc2c3c(cccc13)CC2)N1CCN(c2ncccn2)CC1	1%	6*	>77
CN(C)c1ccc(-c2nccc(NCc3cccs3)n2)cc1	0.5µM*	·	·
CS(=O)(=O)N1CCN(C(=O)c2ccc(-c3ccccc3)cc2)CC1	2%	·	·
Cc1cccc(NC(=O)c2cnc3ccccn3c2=O)c1	0%	·	·
CC(=O)OCC(=O)[C@]12OC(C)(C)O[C@@H]1C[C@H]1[C@H]3CC=C4C[C@@H](O)CC[C@]4(C)[C@H]3CC[C@]12C	6%[11.4 µM]	·	·
SMILES	FLuc inh	PK Bst	GBA activity
Cc1cc(C(=O)NC(C)c2ccc3c(c2)OCO3)cs1 (configuration not stated)	-1%	>57	>77
COc1ccc(Oc2ncc3nc(-c4ccccc4)c(=O)n(Cc4cccs4)c3n2)cc1	0%[11.4 µM]	·	·
c1ccc2oc(SCc3nc4ccccc4s3)nc2c1	16µM*	·	>77
COc1ccc(-c2nc(-c3ccc(Br)cc3)no2)c(OC)c1	2.5µM*	6.3*	>77
Cc1ccccc1C(=O)N1CCCN(C(=O)c2ccccc2C)CC1	1%	>57	>77
COc1ccc(NC(=O)/C=C\c2ccc(Cl)cc2)cc1	13µM*	·	·
COc1ccc(-n2c(=O)c(-c3cccs3)nc3cnc(N(C)C)nc32)cc1	1%[11.4 µM]	·	·
CCNc1ncc2nc(-c3ccccc3)c(=O)n(C[C@H]3CCCO3)c2n1	0%[11.4 µM]	·	·
O=C1[C@H]2[C@H]3[C@H](O)[C@H](O)C/C(=N/OC[C@@H](O)COCc4ccco4)[C@H]3CC[C@@H]2C(=O)N1Cc1ccc2c(c1)OCO2	-4%[11.4 µM]	·	·
COC(=O)/C=c1/sc2n(c1=O)CCN=2	1%	>57	>77
CCCN1Cc2cccc(C(=O)Nc3ccc(CN4CCCC4)cc3)c2C1=O	20µM*	>57	>15
Oc1ccccc1Oc1ncc(Br)c(N2CCOCC2)n1	3%	>57	>77
COc1nc(Nc2ccc3c(c2)OCO3)nc(OC)n1	-4%	·	·
CCOCC(=O)N1CCc2ccccc21	2%	>57	>77
CCc1cc(C(=O)Cc2ccc(F)cc2)c(O)cc1O	0%	·	·
COc1ccccc1OCC(=O)Nc1ccccn1	10µM*	?	>77
CCN(CC)S(=O)(=O)c1cccc(C(=O)Nc2ccc(Cl)cn2)c1	·	>57	·
